From ChEMBL document CHEMBL1961873, “Compounds: GSK PKIS; Assays: Nanosyn kinase panel” (2012)
Values joined by “and” are separate entries in the source; they are usually repeats but may differ in a detail not shown here. Equal values may be shown once.

How the values were obtained:
[1] = target: T1, Muscle, skeletal receptor tyrosine-protein kinase (Homo sapiens) (UniProt O15146); conditions: at 1 µM;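 further: reported value is the mean percent inhibition of MuSK kinase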
T1 sequence (whole entry): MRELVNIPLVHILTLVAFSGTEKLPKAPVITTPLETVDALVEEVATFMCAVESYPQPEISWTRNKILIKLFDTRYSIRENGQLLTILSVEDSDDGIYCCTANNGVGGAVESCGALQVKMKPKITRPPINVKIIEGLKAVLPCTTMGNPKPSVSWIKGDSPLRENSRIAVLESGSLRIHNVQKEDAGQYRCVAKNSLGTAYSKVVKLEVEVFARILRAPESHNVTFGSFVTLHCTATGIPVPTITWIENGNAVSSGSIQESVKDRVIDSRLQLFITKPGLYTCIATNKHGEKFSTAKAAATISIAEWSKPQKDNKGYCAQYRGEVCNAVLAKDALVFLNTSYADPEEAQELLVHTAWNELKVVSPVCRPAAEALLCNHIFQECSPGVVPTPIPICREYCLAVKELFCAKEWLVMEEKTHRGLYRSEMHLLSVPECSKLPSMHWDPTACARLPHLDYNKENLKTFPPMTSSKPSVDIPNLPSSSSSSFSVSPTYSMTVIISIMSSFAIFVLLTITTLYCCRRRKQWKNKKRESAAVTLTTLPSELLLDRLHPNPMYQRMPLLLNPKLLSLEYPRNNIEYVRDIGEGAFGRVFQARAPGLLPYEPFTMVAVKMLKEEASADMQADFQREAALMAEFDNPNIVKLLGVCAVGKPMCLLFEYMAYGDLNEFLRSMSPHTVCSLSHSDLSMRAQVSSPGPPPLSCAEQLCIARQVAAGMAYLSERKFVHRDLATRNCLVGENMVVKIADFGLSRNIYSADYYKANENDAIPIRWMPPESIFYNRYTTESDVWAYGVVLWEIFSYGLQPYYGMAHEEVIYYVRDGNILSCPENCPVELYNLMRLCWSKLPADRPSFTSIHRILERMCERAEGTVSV

[2] = target: Platelet-derived growth factor receptor alpha (Homo sapiens) (UniProt P16234); conditions: at 0.1 µM
[3] = target: Platelet-derived growth factor receptor alpha (Homo sapiens) (UniProt P16234); conditions: at 1 µM
[4] = tested on: Platelet-derived growth factor receptor alpha (Homo sapiens), P16234 [D842V]; conditions: at 0.1 µM
[5] = tested on: Platelet-derived growth factor receptor alpha (Homo sapiens), P16234 [D842V]; conditions: at 1 µM
[6] = tested on: Platelet-derived growth factor receptor alpha (Homo sapiens), P16234 [T674I]; conditions: at 0.1 µM
[7] = tested on: Platelet-derived growth factor receptor alpha (Homo sapiens), P16234 [T674I]; conditions: at 1 µM
[8] = tested on: Platelet-derived growth factor receptor alpha (Homo sapiens), P16234 [V561D]; conditions: at 0.1 µM
[9] = tested on: Platelet-derived growth factor receptor alpha (Homo sapiens), P16234 [V561D]; conditions: at 1 µM
[10] = target: Platelet-derived growth factor receptor beta (Homo sapiens) (UniProt P09619); conditions: at 0.1 µM
[11] = target: Platelet-derived growth factor receptor beta (Homo sapiens) (UniProt P09619); conditions: at 1 µM
[12] = target: Tyrosine-protein kinase FRK (Homo sapiens) (UniProt P42685); conditions: at 0.1 µM
[13] = target: Tyrosine-protein kinase FRK (Homo sapiens) (UniProt P42685); conditions: at 1 µM
[14] = target: Protein-tyrosine kinase 2-beta (Homo sapiens) (UniProt Q14289); conditions: at 0.1 µM
[15] = target: Protein-tyrosine kinase 2-beta (Homo sapiens) (UniProt Q14289); conditions: at 1 µM
[16] = target: Proto-oncogene tyrosine-protein kinase receptor Ret (Homo sapiens) (UniProt P07949); conditions: at 0.1 µM
[17] = target: Proto-oncogene tyrosine-protein kinase receptor Ret (Homo sapiens) (UniProt P07949); conditions: at 1 µM
[18] = tested on: Proto-oncogene tyrosine-protein kinase receptor Ret (Homo sapiens), P07949 [V804L]; conditions: at 0.1 µM
[19] = tested on: Proto-oncogene tyrosine-protein kinase receptor Ret (Homo sapiens), P07949 [V804L]; conditions: at 1 µM
[20] = tested on: Proto-oncogene tyrosine-protein kinase receptor Ret (Homo sapiens), P07949 [Y791F]; conditions: at 0.1 µM

Chain of Proto-oncogene tyrosine-protein kinase receptor Ret (Homo sapiens), P07949 [V804L] (P07949 whole entry V804L): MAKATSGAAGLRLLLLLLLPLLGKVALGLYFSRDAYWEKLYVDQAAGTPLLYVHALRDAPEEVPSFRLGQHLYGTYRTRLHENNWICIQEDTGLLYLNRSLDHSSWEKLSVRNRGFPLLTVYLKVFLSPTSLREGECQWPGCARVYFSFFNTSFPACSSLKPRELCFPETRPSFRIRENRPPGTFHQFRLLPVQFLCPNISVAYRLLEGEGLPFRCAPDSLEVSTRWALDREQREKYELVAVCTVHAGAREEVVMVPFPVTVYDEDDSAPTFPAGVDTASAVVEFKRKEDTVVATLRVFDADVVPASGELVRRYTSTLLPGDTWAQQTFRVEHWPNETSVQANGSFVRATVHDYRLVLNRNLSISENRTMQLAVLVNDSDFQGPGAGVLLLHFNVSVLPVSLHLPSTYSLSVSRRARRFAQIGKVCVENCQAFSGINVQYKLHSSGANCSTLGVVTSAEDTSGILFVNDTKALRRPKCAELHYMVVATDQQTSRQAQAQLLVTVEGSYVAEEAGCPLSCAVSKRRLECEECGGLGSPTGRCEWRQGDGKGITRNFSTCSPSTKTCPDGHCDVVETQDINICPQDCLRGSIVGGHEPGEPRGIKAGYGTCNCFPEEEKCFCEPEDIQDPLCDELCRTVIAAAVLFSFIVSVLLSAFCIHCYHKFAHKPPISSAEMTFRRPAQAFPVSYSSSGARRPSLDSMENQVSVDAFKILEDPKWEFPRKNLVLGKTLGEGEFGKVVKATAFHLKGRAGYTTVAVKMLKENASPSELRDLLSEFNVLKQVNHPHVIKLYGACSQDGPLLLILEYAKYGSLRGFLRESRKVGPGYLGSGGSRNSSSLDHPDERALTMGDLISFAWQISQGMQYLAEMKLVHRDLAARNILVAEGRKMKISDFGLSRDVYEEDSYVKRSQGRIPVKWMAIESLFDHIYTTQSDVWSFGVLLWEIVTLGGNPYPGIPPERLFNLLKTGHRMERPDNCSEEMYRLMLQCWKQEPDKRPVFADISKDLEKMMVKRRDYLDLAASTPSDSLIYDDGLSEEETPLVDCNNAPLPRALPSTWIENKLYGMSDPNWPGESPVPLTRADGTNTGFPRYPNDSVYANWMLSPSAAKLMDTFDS
Chain of Platelet-derived growth factor receptor alpha (Homo sapiens), P16234 [V561D] (P16234 whole entry V561D): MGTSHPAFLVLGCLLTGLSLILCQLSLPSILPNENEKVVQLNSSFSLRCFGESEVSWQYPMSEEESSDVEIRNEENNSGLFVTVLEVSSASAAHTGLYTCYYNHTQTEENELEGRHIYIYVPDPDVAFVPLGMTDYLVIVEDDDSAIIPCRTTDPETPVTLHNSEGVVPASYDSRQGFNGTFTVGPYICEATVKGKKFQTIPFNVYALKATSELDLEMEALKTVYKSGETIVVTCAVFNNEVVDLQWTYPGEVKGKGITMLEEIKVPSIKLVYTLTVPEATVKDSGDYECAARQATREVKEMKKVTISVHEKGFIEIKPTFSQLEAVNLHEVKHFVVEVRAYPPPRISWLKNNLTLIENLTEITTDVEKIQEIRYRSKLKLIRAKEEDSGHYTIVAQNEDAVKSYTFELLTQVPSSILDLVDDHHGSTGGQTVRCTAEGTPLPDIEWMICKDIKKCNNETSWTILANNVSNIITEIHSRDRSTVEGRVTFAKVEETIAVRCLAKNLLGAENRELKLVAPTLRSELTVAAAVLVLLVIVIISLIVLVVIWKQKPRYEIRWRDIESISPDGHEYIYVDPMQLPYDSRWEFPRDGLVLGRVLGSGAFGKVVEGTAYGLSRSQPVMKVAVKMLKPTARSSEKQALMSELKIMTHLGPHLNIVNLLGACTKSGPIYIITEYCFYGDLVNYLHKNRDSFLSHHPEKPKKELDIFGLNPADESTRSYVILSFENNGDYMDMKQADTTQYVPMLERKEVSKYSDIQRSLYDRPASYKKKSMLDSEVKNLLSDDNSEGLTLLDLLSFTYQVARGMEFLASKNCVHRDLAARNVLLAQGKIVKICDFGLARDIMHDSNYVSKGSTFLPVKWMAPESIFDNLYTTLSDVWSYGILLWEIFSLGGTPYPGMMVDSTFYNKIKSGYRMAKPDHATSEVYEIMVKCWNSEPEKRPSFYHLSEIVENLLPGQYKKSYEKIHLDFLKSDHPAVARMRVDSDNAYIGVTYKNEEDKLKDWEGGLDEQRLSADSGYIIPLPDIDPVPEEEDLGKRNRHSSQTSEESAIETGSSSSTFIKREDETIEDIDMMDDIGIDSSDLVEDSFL
Chain of Tyrosine-protein kinase FRK (Homo sapiens) (P42685 whole entry): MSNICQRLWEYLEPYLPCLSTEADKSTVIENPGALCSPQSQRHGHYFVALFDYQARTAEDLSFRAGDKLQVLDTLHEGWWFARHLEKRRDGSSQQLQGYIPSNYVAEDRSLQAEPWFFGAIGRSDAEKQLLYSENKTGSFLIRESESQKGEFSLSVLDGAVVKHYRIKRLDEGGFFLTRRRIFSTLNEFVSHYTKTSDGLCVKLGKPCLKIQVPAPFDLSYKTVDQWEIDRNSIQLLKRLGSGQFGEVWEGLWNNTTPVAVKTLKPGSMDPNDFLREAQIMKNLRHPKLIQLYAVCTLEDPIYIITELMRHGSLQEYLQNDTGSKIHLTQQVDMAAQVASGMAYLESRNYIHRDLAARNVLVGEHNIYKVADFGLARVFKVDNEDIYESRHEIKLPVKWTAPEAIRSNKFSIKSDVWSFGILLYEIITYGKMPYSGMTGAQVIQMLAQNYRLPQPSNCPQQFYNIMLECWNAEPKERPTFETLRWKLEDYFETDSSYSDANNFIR
Chain of Protein-tyrosine kinase 2-beta (Homo sapiens) (Q14289 whole entry, looked up): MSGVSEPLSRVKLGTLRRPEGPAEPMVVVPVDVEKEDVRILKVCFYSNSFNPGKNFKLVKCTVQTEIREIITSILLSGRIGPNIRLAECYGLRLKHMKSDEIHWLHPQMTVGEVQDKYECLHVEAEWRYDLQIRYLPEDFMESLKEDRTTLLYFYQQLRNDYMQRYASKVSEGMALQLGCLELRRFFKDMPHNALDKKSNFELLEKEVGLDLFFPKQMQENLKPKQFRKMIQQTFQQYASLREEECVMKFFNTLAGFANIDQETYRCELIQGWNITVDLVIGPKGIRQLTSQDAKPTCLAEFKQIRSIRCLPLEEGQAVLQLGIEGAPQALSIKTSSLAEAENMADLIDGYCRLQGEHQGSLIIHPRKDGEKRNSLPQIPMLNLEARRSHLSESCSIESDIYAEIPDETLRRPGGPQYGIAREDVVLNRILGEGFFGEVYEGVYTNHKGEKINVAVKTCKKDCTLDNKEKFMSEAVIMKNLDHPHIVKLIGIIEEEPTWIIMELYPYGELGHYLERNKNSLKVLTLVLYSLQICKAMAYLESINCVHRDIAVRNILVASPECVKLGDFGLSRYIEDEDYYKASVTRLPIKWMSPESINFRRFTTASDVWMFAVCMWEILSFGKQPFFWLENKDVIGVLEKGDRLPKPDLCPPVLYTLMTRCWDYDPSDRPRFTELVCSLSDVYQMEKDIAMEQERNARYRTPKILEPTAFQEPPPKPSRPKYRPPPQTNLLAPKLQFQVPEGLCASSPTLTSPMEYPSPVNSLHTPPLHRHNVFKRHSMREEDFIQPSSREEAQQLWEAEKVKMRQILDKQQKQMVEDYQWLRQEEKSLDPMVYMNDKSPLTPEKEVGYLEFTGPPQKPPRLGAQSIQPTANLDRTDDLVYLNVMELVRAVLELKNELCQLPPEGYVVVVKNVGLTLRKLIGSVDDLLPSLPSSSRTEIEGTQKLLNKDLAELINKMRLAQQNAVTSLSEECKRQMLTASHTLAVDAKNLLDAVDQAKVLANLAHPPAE
Chain of Proto-oncogene tyrosine-protein kinase receptor Ret (Homo sapiens) (P07949 whole entry): as the sequence (P07949 whole entry V804L) above, with L804V counted along it

| Compound | inhibition [1] | inhibition [2] | inhibition [3] | inhibition [4] | inhibition [5] | inhibition [6] | inhibition [7] | inhibition [8] | inhibition [9] | inhibition [10] | inhibition [11] | inhibition [12] | inhibition [13] | inhibition [14] | inhibition [15] | inhibition [16] | inhibition [17] | inhibition [18] | inhibition [19] | inhibition [20] |
| --- | --- | --- | --- | --- | --- | --- | --- | --- | --- | --- | --- | --- | --- | --- | --- | --- | --- | --- | --- | --- |
| OCCCNc1nccc(-c2c(-c3ccc(F)cc3)nn3cc(C(F)(F)F)ccc23)n1 | 6.98% | 10.9% | 15.3% | 2.53% | 5.03% | 4.67% | 6.04% | 0.23% | 6.06% | 6.16% | 14.4% | 0.71% | 1.35% | 3.13% | 7.75% | 4.24% | 11.4% | 1.59% | 3.05% | 6.39% |
| Fc1cccc(COc2ccc(Nc3ncncc3C#Cc3ccccc3)cc2Cl)c1 | 3.28% | 13% | 12.4% | 5.22% | 4.74% | 8.12% | 9.74% | 8.16% | 5.45% | 6.95% | 8.55% | 1.23% | 1.62% | 13.9% | 15.1% | -0.25% | 5.48% | 5.31% | 11.9% | 5.33% |
| O=C(O[C@H]1CN[C@H](C#Cc2cc3ncnc(Nc4ccc(OCc5cccc(F)c5)c(Cl)c4)c3s2)C1)N1CCOCC1 | 2.35% | 7.9% | 14.3% | 2.95% | 4.82% | 8.66% | 9.57% | 8.32% | 3.92% | 1.59% | 5.35% | 3.74% | 2.3% | 12.3% | 16.8% | 2% | 10.6% | 2.92% | 6.95% | 4.36% |
| CN1CCN(Cc2ccc(-c3cc4ncnc(Nc5ccc(OCc6cccc(F)c6)c(Cl)c5)c4s3)o2)CC1 | 1.12% and 8.01% | 6.77% and 7.26% | 16.9% and 23.4% | 3.07% and 3.74% | 6.44% and 9.07% | 4.32% and 7.13% | 13.9% and 20% | 5.61% and 3.37% | 13.1% and 11.5% | 2.48% and 3.36% | 6.41% and 13% | 2.16% and 3.11% | 3.13% and 4.91% | 8.63% and 10.6% | 8.03% and 19.6% | 6.83% and 5.69% | 13.4% and 14.8% | 3.67% and 4.61% | 5.81% and 10.9% | 4.88% and 3.59% |
| Cc1c2ccc(N(C)c3ccnc(Nc4cccc(S(N)(=O)=O)c4)n3)cc2nn1C | 5.12% | 63.5% | 86.5% | 13.9% | 57.9% | 77% | 96.5% | 71.5% | 92.5% | 53.9% | 79.2% | 10.4% | 46.1% | 10.9% | 39% | 44.6% | 77.5% | 10.1% | 37.3% | 60.6% |
| O=C(Nc1n[nH]c2nnc(-c3cccnc3)cc12)C1CC1 | -0.99% | -0.04% | 5.88% | 2.16% | 2.26% | 1.36% | 6.43% | 1.61% | 3.69% | 1.07% | 4.59% | -0.62% | -0.08% | 1.2% | 1.77% | -1.02% | 1.55% | 0.89% | 1.74% | 1.5% |
| CNC(=O)c1sc(-n2cnc3cc(OC)c(OC)cc32)cc1OCc1ccccc1C(F)(F)F | 2.82% | 17.2% | 59.7% | 3.81% | 28% | 4.17% | 9.43% | 7.81% | 44.8% | 9.81% | 44.2% | 1.48% | 3.75% | -3.85% | 0.13% | 1.78% | 9.67% | 6.14% | 11.4% | 8.02% |
| CCS(=O)(=O)c1ccc(OC)c(Nc2ncc(-c3cccc(F)c3)o2)c1 | 16.3% | 21.1% | 70.7% | 11.3% | 41.5% | 5.36% | 17.3% | 21.4% | 68.7% | 35.7% | 83.5% | 10.5% | 46.4% | 11% | 22.9% | 13.5% | 56.6% | 7.78% | 33.8% | 15.9% |
| CC1=C(C(=O)Nc2ccc3[nH]nc(C)c3c2)C(c2ccc(C(F)(F)F)cc2)CC(=O)N1 (stereo not given) | 23.7% | 7.08% | 19.3% | 2.09% | 6.76% | 2.02% | 1.41% | -0.51% | 8.12% | 8.62% | 12.2% | 1.26% | 6.47% | 10.8% | 5.14% | 7.82% | 44.2% | 12.2% | 42.2% | 10.5% |
| COC(=O)Nc1nc2cc(Oc3ccc(NC(=O)Nc4ccccc4)cc3)ccc2[nH]1 | 2.88% | 38.5% | 66.6% | 0.57% | 5.23% | 53% | 93.9% | 62.7% | 84.8% | 7.12% | 20.8% | 1.73% | 1.93% | -1.17% | 6.99% | 11.1% | 26.6% | 8.3% | 13.8% | 15.3% |
| COc1ccccc1-c1cc(/C=C2\C(=O)Nc3ncc(Br)cc32)cc(Br)c1O | 5.9% | 11.6% | 16.9% | 2.43% | 5.41% | 8.02% | 8.24% | 2.82% | 15.2% | 6.48% | 11.6% | 0.6% | 2.12% | 15.6% | 39.1% | 2.23% | 11.1% | 9.25% | 12% | 12.6% |
| CS(=O)(=O)Nc1ccc(-c2ccc3c(NC(=O)C4CC4)n[nH]c3c2)cc1 | 7.76% | 12.9% | 28.5% | 3.79% | 10.3% | 4.77% | 4.09% | 5.95% | 26.5% | 3.96% | 8.42% | 1.21% | 1.03% | 9.87% | 8.59% | 3.92% | 6.93% | 4.24% | 8.77% | 6.88% |
| COc1cc2c(cc1Nc1nc(Nc3cccc(F)c3C(N)=O)c3cc[nH]c3n1)N(C(=O)CN1CCN(C(C)C)CC1)CC2 | 8.69% | -1.51% | 15.2% | -0.49% | 1.55% | 2.01% | 2.59% | -0.47% | 11.6% | 1.46% | 5.17% | 0.37% | 1.24% | 57.7% | 93.4% | 1.04% | 5.75% | 1.85% | 7.87% | 1.11% |
